Legend:
Assay in all cases: DAPPL (digital affinity profiling via proximity ligation, sequencing); 10 mM Tris-HCl pH 7.5, 50 mM NaCl, 1 mM DTT, 4% glycerol, room temperature, 30 min; GST-TFs on glutathione beads, 16-mer random dsDNA library, 0.1% formaldehyde crosslink after washing; high values mean tight binding
Conditions in all cases: protein: recombinant; tags: N-terminal GST; dsDNA, one strand shown
FEV = molecular target: T1, FEV (Homo sapiens, UniProt Q99581 1-238)
T1 sequence: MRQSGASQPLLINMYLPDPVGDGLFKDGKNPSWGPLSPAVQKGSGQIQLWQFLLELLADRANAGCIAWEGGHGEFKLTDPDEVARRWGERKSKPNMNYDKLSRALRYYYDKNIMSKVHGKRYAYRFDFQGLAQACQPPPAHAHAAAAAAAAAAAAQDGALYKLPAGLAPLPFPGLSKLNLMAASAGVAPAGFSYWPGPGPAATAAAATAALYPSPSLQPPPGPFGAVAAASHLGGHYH
Procedure, shortened: (§1)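 Yeast served to express human transcription factors as GST fusions, which were then captured on glutathione beads and labelled with DNA barcodes. Pooled with a tag-only sample, they were incubated with 200 nmole of a 16-mer random double-stranded DNA library for 30 min at room temperature in Tris/NaCl/DTT/glycerol buffer, washed, crosslinked with 0.1% formaldehyde, ligated by proximity, amplified by PCR and sequenced. Dividing each hexamer's read frequency for a factor by its frequency for the tag-only sample gives the binding signal.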

ETV5 = ETV5 (Homo sapiens, UniProt P41161 1-510)
Sequence of ETV5 (P41161 whole entry): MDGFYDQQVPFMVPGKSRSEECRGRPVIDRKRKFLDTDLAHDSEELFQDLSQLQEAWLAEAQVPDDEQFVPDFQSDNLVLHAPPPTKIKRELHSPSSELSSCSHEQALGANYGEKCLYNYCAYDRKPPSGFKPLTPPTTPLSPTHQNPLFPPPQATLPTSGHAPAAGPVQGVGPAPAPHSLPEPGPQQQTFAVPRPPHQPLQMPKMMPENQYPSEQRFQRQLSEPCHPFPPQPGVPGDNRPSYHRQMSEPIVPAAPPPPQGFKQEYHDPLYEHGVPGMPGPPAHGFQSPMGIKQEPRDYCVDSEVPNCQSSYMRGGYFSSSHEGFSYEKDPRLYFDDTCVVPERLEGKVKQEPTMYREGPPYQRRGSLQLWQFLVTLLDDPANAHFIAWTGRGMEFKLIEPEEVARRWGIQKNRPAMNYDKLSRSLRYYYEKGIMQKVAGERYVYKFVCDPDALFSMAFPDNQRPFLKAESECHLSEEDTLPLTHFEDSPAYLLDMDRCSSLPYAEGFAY
Procedure, shortened: as §1

SPIC = molecular target: T2, SPIC (Homo sapiens, UniProt Q8N5J4 1-248)
T2 sequence: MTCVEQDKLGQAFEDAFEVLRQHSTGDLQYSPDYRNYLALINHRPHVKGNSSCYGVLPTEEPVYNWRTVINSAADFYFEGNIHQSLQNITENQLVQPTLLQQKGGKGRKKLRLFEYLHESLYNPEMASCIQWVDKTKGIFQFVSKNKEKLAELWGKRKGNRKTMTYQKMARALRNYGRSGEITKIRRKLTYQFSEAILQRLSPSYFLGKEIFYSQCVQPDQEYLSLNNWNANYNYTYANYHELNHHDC
Procedure, shortened: as §1

ELF4 = ELF4 (Homo sapiens, UniProt Q99607 1-663)
Sequence of ELF4 (Q99607 whole entry): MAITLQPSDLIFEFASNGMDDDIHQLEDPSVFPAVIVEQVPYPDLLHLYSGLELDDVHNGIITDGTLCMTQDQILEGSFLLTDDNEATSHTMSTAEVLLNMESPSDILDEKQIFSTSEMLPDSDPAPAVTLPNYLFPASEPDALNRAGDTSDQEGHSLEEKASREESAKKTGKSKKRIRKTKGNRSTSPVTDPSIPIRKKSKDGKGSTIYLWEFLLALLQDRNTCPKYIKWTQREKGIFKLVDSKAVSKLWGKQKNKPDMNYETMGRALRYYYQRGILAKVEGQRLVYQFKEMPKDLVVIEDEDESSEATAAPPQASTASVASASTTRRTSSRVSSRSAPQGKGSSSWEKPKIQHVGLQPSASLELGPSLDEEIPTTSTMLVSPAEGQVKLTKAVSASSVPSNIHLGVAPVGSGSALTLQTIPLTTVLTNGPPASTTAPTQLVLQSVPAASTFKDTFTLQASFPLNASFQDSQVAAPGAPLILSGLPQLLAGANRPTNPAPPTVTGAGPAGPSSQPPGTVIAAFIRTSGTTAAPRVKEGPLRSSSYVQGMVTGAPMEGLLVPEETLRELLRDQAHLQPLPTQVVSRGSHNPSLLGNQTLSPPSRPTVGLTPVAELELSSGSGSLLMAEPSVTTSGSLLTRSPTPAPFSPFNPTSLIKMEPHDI
Procedure, shortened: as §1

ELK4 = molecular target: T3, ELK4 (Homo sapiens, UniProt P28324-2 1-405)
T3 sequence: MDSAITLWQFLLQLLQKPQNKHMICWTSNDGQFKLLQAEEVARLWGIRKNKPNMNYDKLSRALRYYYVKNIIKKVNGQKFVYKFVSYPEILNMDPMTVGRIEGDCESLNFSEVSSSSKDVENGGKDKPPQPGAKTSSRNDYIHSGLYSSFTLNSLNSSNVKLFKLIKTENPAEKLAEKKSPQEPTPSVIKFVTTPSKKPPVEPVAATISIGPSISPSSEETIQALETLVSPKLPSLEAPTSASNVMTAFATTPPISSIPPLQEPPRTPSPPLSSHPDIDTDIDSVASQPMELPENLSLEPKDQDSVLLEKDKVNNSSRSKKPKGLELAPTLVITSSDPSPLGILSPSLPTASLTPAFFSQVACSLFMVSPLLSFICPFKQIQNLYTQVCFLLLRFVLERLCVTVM
Procedure, shortened: as §1

ETV2 = molecular target: T4, ETV2 (Homo sapiens, UniProt O00321 1-342)
T4 sequence: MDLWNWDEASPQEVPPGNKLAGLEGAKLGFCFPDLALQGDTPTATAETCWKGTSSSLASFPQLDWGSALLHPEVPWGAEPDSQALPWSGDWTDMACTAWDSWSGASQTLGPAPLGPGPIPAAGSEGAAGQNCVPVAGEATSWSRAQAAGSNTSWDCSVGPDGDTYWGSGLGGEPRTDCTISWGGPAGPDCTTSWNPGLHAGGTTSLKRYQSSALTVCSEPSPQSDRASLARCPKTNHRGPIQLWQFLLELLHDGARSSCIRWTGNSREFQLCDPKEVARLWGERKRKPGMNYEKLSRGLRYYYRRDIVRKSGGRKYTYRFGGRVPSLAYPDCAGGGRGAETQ
Procedure, shortened: as §1

ELF3 = molecular target: T5, ELF3 (Homo sapiens, UniProt P78545 1-371)
T5 sequence: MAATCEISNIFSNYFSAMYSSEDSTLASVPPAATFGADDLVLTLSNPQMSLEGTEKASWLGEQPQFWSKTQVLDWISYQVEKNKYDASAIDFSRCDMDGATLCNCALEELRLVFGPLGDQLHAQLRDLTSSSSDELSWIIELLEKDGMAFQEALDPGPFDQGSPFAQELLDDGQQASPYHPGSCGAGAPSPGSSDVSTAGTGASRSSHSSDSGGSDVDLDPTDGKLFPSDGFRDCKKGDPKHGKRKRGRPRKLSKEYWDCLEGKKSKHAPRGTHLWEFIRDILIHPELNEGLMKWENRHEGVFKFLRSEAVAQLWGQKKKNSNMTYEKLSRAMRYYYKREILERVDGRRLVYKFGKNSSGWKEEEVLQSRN
Procedure, shortened: as §1

ETV1 = ETV1 (Homo sapiens, UniProt P50549 1-477)
Sequence of ETV1 (P50549 whole entry): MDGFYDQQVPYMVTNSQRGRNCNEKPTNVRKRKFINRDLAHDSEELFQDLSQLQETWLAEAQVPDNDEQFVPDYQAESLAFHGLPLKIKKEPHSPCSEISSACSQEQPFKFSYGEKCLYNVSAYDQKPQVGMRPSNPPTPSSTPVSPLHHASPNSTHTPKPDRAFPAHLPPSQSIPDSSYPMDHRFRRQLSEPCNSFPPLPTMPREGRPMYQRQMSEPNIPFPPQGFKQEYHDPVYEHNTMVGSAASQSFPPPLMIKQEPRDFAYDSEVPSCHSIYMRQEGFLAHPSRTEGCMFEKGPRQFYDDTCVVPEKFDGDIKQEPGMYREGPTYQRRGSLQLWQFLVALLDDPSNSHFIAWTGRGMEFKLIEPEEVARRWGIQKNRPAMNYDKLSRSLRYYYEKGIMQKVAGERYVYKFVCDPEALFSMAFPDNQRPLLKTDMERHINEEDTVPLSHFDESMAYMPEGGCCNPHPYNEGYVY
Procedure, shortened: as §1

ERF = molecular target: T6, ERF (Homo sapiens, UniProt P50548 1-548)
T6 sequence: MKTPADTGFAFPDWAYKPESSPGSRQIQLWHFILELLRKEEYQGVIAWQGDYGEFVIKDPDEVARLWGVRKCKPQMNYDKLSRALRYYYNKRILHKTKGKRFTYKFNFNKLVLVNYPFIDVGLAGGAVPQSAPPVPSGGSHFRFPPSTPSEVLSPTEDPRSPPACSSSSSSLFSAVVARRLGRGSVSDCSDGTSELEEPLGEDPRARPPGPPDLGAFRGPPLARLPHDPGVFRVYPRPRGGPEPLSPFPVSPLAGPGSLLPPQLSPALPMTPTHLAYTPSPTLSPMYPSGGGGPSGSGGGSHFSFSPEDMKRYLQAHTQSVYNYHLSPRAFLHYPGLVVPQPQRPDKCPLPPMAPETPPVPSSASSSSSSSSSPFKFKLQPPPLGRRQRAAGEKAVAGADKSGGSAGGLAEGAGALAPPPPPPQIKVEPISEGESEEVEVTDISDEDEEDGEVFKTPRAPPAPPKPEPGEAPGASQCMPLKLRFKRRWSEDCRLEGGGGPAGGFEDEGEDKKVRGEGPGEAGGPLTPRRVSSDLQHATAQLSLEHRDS
Procedure, shortened: as §1

ETV3L = molecular target: T7, ETV3L (Homo sapiens, UniProt Q6ZN32 1-361)
T7 sequence: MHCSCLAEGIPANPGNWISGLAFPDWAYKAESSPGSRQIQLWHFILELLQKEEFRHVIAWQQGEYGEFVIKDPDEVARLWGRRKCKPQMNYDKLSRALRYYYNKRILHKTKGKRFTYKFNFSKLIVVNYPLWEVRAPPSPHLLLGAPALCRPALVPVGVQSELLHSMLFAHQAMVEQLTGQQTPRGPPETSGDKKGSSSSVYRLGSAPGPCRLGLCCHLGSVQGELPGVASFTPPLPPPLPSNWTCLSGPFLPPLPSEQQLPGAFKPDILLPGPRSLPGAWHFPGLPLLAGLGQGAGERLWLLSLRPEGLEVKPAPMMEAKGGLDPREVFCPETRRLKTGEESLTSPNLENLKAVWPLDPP
Procedure, shortened: as §1

ETS2 = molecular target: T8, ETS2 (Homo sapiens, UniProt P15036 1-469)
T8 sequence: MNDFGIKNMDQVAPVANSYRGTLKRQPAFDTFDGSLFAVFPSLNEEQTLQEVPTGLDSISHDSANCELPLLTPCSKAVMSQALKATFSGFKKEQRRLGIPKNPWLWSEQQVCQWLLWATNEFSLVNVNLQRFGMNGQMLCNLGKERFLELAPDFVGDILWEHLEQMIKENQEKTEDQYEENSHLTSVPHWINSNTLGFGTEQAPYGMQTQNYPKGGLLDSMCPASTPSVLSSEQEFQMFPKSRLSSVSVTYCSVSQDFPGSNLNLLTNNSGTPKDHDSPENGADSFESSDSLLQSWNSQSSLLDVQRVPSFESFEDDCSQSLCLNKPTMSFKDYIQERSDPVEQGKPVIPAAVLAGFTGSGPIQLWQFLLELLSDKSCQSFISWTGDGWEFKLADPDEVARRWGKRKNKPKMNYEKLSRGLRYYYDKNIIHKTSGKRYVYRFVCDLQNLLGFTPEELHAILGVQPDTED
Procedure, shortened: as §1

SPDEF = molecular target: T9, SPDEF (Homo sapiens, UniProt O95238 1-335)
T9 sequence: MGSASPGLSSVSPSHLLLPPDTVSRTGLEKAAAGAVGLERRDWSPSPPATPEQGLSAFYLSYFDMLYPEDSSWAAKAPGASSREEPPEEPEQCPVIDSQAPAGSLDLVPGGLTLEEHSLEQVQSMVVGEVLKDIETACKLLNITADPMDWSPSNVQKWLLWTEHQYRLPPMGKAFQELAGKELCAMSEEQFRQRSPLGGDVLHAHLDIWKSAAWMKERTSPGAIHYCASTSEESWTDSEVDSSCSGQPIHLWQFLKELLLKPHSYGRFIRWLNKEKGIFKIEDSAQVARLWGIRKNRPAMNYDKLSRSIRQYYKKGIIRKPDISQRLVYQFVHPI
Procedure, shortened: as §1

ETV7 = molecular target: T10, ETV7 (Homo sapiens, UniProt Q9Y603 1-341)
T10 sequence: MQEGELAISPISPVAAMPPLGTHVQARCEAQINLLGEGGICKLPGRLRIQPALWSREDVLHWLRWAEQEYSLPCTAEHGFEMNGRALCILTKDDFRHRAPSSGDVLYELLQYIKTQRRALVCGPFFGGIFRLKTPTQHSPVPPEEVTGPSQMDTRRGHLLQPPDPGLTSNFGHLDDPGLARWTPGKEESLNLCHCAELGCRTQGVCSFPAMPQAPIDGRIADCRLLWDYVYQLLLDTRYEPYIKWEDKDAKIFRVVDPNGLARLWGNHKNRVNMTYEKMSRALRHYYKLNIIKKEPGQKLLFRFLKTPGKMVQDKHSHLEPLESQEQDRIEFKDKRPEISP
Procedure, shortened: as §1

ELF5 = molecular target: T11, ELF5 (Homo sapiens, UniProt Q9UKW6-2 1-255)
T11 sequence: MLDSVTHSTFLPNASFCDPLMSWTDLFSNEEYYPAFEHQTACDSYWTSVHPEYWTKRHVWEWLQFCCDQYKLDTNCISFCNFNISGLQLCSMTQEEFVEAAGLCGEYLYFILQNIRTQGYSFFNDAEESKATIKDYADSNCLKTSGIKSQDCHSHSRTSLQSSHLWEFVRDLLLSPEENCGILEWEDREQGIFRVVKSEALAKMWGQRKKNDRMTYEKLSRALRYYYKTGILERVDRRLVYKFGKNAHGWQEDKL
Procedure, shortened: as §1

ETV3 = molecular target: T12, ETV3 (Homo sapiens, UniProt P41162-2 1-143)
T12 sequence: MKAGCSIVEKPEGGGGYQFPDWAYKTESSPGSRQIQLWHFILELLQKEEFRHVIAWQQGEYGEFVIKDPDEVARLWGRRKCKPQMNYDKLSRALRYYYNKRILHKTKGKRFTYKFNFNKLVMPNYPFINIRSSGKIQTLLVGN
Procedure, shortened: as §1

ETV6 = ETV6 (Homo sapiens, UniProt P41212 1-452)
Sequence of ETV6 (P41212 whole entry): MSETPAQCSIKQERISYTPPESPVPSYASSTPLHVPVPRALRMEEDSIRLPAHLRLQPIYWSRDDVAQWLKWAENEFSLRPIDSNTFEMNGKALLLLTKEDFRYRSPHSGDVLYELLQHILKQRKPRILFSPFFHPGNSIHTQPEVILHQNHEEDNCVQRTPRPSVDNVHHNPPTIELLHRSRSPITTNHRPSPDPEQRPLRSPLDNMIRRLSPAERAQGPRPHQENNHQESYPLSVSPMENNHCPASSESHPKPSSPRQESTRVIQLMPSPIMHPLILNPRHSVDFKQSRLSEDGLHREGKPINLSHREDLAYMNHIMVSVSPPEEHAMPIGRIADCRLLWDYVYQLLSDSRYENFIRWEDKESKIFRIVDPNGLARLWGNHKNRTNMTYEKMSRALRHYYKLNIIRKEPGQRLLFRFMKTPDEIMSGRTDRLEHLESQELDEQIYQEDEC
Procedure, shortened: as §1

Sequence	binding signal (FEV)	binding signal (ETV5)	binding signal (SPIC)	binding signal (ELF4)	binding signal (ELK4)	binding signal (ETV2)	binding signal (ELF3)	binding signal (ETV1)	binding signal (ERF)	binding signal (ETV3L)	binding signal (ETS2)	binding signal (SPDEF)	binding signal (ETV7)	binding signal (ELF5)	binding signal (ETV3)	binding signal (ETV6)
GCCCTC	1.18 fold enrichment (6-mer frequency, TF over GST control)	1.12 fold enrichment (6-mer frequency, TF over GST control)	1.26 fold enrichment (6-mer frequency, TF over GST control)	1.3 fold enrichment (6-mer frequency, TF over GST control)	1.1 fold enrichment (6-mer frequency, TF over GST control)	1.27 fold enrichment (6-mer frequency, TF over GST control)	1.18 fold enrichment (6-mer frequency, TF over GST control)	1.18 fold enrichment (6-mer frequency, TF over GST control)	1.26 fold enrichment (6-mer frequency, TF over GST control)	1.09 fold enrichment (6-mer frequency, TF over GST control)	1.24 fold enrichment (6-mer frequency, TF over GST control)	1.08 fold enrichment (6-mer frequency, TF over GST control)	1.22 fold enrichment (6-mer frequency, TF over GST control)	1.1 fold enrichment (6-mer frequency, TF over GST control)	1.17 fold enrichment (6-mer frequency, TF over GST control)	1.05 fold enrichment (6-mer frequency, TF over GST control)
GATAGC	1.07 fold enrichment (6-mer frequency, TF over GST control)	1.04 fold enrichment (6-mer frequency, TF over GST control)	1.07 fold enrichment (6-mer frequency, TF over GST control)	1.06 fold enrichment (6-mer frequency, TF over GST control)	1.03 fold enrichment (6-mer frequency, TF over GST control)	1.18 fold enrichment (6-mer frequency, TF over GST control)	1.08 fold enrichment (6-mer frequency, TF over GST control)	1.02 fold enrichment (6-mer frequency, TF over GST control)	1.15 fold enrichment (6-mer frequency, TF over GST control)	1.06 fold enrichment (6-mer frequency, TF over GST control)	1.12 fold enrichment (6-mer frequency, TF over GST control)	1.05 fold enrichment (6-mer frequency, TF over GST control)	1.06 fold enrichment (6-mer frequency, TF over GST control)	–	1.05 fold enrichment (6-mer frequency, TF over GST control)	1.03 fold enrichment (6-mer frequency, TF over GST control)
CCATAC	1.16 fold enrichment (6-mer frequency, TF over GST control)	1.16 fold enrichment (6-mer frequency, TF over GST control)	1.13 fold enrichment (6-mer frequency, TF over GST control)	1.27 fold enrichment (6-mer frequency, TF over GST control)	1.14 fold enrichment (6-mer frequency, TF over GST control)	1.06 fold enrichment (6-mer frequency, TF over GST control)	1.06 fold enrichment (6-mer frequency, TF over GST control)	1.15 fold enrichment (6-mer frequency, TF over GST control)	1.27 fold enrichment (6-mer frequency, TF over GST control)	1.22 fold enrichment (6-mer frequency, TF over GST control)	1.18 fold enrichment (6-mer frequency, TF over GST control)	1.2 fold enrichment (6-mer frequency, TF over GST control)	1.14 fold enrichment (6-mer frequency, TF over GST control)	1.09 fold enrichment (6-mer frequency, TF over GST control)	1.08 fold enrichment (6-mer frequency, TF over GST control)	1.21 fold enrichment (6-mer frequency, TF over GST control)
